{"source": "PubChem BioAssay (NCATS)", "key": {"[1]": {"target": "Tyrosine-protein kinase Yes (Homo sapiens) (UniProt P07947)", "sequence (P07947 whole entry, looked up)": "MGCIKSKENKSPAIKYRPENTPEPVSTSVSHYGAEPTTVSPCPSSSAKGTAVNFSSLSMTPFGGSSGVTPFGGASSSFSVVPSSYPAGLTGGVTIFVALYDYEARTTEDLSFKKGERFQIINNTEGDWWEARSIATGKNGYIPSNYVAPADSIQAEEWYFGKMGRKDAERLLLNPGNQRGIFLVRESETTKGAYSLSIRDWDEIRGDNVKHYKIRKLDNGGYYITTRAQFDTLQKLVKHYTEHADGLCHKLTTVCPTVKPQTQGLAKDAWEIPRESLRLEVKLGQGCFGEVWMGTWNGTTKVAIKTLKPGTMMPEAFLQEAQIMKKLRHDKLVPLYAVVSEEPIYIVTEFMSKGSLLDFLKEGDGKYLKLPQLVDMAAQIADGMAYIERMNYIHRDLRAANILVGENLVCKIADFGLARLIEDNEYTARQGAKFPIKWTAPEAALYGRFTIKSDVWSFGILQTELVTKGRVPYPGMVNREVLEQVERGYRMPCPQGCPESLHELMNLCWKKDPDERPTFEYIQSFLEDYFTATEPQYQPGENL", "assay": "qHTS for small molecule inhibitors of Yes1 kinase: Primary Screen (AID 686947);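 note: plate controls were DMSO with enzyme for no effect and no-enzyme DMSO wells for full effect; nearly all actives have a fitted effect of over 60% in size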", "how_it_was_run": "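In this qHTS format, inhibition is expressed relative to DMSO controls with enzyme (maximum) and without enzyme (minimum). The 60 min room-temperature reaction uses 0.1 mM ATP, with ADP detected by luminescence.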"}, "[2]": {"assay": "qHTS for small molecule inhibitors of Yes1 kinase: Counter Assay (AID 686950);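 note: no kinase present so only ADP-Glo detection of a fixed ADP amount is tested; luminescence from ADP-Glo reporting ADP in a fixed ATP and ADP mixture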", "how_it_was_run": "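ADP-Glo luminescence read after a 60 min room-temperature incubation of compound with an ATP/ADP mix (0.08 mM/0.02 mM) and no kinase, following a 20 min compound preincubation. Signal scaled between ATP+ADP (max) and 0.1 mM ATP-only (min) wells; Tris pH 7.5, Mg2+, DTT.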"}, "[3]": {"target": "Arylsulfatase A (Homo sapiens) (UniProt P15289)", "sequence (P15289 whole entry, looked up)": "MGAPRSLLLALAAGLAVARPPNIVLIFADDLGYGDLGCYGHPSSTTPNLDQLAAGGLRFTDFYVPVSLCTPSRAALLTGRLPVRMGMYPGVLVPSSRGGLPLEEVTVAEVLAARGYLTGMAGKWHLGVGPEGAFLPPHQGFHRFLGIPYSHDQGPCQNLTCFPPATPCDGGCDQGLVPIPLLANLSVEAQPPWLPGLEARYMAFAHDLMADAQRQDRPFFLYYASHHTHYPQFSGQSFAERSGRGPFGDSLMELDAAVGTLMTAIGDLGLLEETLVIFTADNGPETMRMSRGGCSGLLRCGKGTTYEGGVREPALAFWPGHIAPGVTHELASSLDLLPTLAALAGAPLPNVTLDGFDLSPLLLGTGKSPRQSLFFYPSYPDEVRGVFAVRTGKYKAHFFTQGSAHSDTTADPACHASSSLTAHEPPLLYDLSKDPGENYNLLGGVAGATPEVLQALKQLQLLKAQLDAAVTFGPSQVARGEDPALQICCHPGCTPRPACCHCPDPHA", "assay": "qHTS screen for enhancers of Arylsulfatase A (ASA1): LOPAC Validation Assay (AID 720538); note: 0% is about no effect", "how_it_was_run": "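First, ASA-I179S fibroblasts from an MLD patient adhered for 6 hrs. Next, compounds were added for 48h. Then pNCS substrate (0.5mM final) with lysis buffer reacted 14h at room temperature before NaOH stop and fluorescence measurement.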"}, "[4]": {"assay": "qHTS for compounds that reverse cellular toxicity of Amyloid beta (A-beta) peptide in yeast: LOPAC Validation Assay (AID 720559);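 note: plate controls were DMSO for no effect and equimolar ferric chloride plus clioquinol rescue for full effect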", "how_it_was_run": "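Activity is expressed relative to DMSO and an equimolar ferric chloride/clioquinol mix. Compounds were pinned into medium with A-beta-expressing yeast, grown 48 hr at 30 C, then read by absorbance at 600 nm.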"}, "[5]": {"assay": "qHTS for Activators of Parkin Expression: LOPAC Validation Assay (NLuc Reporter) (AID 720572)", "how_it_was_run": "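Compound effects on Parkin promoter activity were measured as NanoLuc luminescence after 24 h at 37 C. The neuronal reporter line also carried FLuc, which was read first. LOPAC compounds were tested at 7 concentrations, with normalization to DMSO (0%) and positive control (100%).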"}, "[6]": {"assay": "qHTS for Activators of Parkin Expression: LOPAC Validation Assay (FLuc Reporter) (AID 720573)", "how_it_was_run": "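A neuronal cell line harbouring FLuc and NLuc reporters behind the Parkin promoter was exposed to compounds for 24 h. Firefly luciferase signal, measured after 10 min with detection reagent, was scaled to DMSO and positive-control wells.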"}, "[7]": {"target": "T1, Hexokinase-4 (Homo sapiens) + Glucokinase regulatory protein (Homo sapiens) (UniProt P35557+Q14397)", "T1 sequence (P35557 whole entry, looked up)": "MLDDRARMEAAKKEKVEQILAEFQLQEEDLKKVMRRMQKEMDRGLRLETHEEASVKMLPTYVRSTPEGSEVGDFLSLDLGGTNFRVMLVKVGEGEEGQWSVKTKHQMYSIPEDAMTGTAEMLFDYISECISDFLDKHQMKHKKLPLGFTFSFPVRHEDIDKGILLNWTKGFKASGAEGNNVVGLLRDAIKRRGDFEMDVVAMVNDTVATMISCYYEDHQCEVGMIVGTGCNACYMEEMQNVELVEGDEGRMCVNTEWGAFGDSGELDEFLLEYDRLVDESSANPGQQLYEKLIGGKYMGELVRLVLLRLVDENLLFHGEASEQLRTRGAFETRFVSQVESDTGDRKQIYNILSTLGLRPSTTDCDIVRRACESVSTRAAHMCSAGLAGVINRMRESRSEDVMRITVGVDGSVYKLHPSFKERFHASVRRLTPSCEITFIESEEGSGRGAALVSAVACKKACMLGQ", "T1 sequence (Q14397 whole entry, looked up)": "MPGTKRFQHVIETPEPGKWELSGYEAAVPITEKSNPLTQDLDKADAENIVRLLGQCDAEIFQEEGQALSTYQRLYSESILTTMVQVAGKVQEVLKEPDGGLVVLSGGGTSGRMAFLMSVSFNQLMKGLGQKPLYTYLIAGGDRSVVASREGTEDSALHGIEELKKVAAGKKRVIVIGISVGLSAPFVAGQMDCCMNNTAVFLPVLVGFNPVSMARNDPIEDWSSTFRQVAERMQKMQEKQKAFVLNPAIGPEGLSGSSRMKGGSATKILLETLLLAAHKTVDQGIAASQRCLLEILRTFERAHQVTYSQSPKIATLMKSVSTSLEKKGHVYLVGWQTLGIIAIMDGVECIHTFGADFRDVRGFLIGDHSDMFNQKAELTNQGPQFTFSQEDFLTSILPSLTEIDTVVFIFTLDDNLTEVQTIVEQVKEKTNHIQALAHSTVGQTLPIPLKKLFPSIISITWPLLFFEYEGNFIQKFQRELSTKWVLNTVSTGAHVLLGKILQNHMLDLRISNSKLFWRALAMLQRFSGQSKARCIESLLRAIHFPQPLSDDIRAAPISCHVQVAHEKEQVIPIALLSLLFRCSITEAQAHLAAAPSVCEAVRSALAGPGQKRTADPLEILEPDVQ", "assay": "qHTS assay for inhibitors of recombinant human GCK-GKRP interaction: Diaphorase-coupled assay (AID 743205)", "how_it_was_run": "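Inhibitors of the GCK–GKRP complex relieve GKRP suppression of GCK, detected through a G6PDH–diaphorase cascade reducing resazurin. Human GST-GCK and FLAG-GKRP are used at 10 nM with 5 mM glucose and 0.4 mM ATP.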"}, "[8]": {"target": "T1, Hexokinase-4 (Homo sapiens) + Glucokinase regulatory protein (Homo sapiens)", "assay": "qHTS assay for inhibitors of recombinant human GCK-GKRP interaction: ADP-Glo assay (AID 743206);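 note: plate controls were DMSO plus enzyme for no effect and no enzyme for full effect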", "how_it_was_run": "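Pin-transferred compounds meet a 15 nM GST-GCK/15 nM FLAG-GKRP/2 uM S6P mix (dispense concentrations). ATP is then added to 0.4 mM final with 5 mM glucose, and the reaction runs 60 min at room temperature. ADP is quantified luminescently.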"}, "[9]": {"target": "T1, Hexokinase-4 (Homo sapiens) + Glucokinase regulatory protein (Homo sapiens)", "assay": "qHTS assay for inhibitors of recombinant human GCK-GKRP interaction: HTRF assay (AID 743207);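 note: 0% = DMSO with GCK present and -100% = DMSO wells lacking GCK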", "how_it_was_run": "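Steps: dispense GCK–GKRP complex (5 nM each, GST- and FLAG-tagged) with 2 uM S6P; pin in compounds; add XL665/Eu-cryptate-labelled antibodies; incubate 60 min at room temperature; read time-resolved FRET at 665 and 615 nm.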"}, "[10]": {"assay": "qHTS profiling of the MIPE4 collection as inhibitors of Plasmodium falciparum (3D7) proliferation (AID 743344; call rule not given here)", "conditions": "P. falciparum 3D7 in erythrocytes, SYBR Green DNA fluorescence, 72 h; at 28.5 µM (top of the series)", "how_it_was_run": "(§1)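 Parasite DNA was quantified by SYBR Green I fluorescence (ex 485, em 535 nm) after overnight lysis in saponin/Triton buffer at room temperature. Cultures at 0.3% parasitemia and 2.5% hematocrit were first exposed to compound for 72 h at 37 C; signals were normalised to artemisinin (0.29 uM) and vehicle wells.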"}, "[11]": {"assay": "qHTS profiling of the MIPE4 collection as inhibitors of Plasmodium falciparum (DD2) proliferation (AID 743345; call rule not given here)", "conditions": "P. falciparum Dd2 in erythrocytes, SYBR Green DNA, 72 h; at 28.5 µM (top of the series)", "how_it_was_run": "as §1"}, "[12]": {"assay": "qHTS profiling of the MIPE4 collection as inhibitors of Plasmodium falciparum (DD2) proliferation (Rep 2) (AID 743346; call rule not given here)", "conditions": "P. falciparum Dd2 in erythrocytes, SYBR Green DNA, 72 h; at 28.5 µM (top of the series)", "how_it_was_run": "as §1"}, "[13]": {"assay": "qHTS profiling of the MIPE4 collection as inhibitors of Plasmodium falciparum (HB3) proliferation (AID 743347; call rule not given here)", "conditions": "P. falciparum HB3 in erythrocytes, SYBR Green DNA, 72 h; at 28.5 µM (top of the series)", "how_it_was_run": "as §1"}}, "note": "Records with an inconclusive call do not appear. Active and inactive are the calls of the source. Unless noted, calls come from the whole dose curve; as a rule, active = well fitted curve in the direction sought with a large enough effect; inconclusive = small, poorly fitted or top-dose-only effect, or another doubt; inactive = no such curve, though single readings can be large; an effect the other way counts as inactive or inconclusive.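 Throughout, for growth, % of control: plate controls were DMSO vehicle wells for no effect and artemisinin wells for full effect.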"}
{"smiles": "COc1cc(F)c(F)c(Nc2ccc(I)cc2F)c1NS(=O)(=O)C1(CC(O)CO)CC1", "note": "(centres undefined)", "values": [{"measurement": "outcome", "setting": "[1]", "value": "inactive"}, {"measurement": "outcome", "setting": "[2]", "value": "inactive"}]}
{"smiles": "COc1cc(O)c2c(c1)/C=C/C[C@H](O)[C@H](O)C(=O)/C=C\\C[C@H](C)OC2=O", "values": [{"measurement": "outcome", "setting": "[2]", "value": "inactive"}]}
{"smiles": "CN[C@H]1CC[C@@H](c2ccc(Cl)c(Cl)c2)c2ccccc21", "values": [{"measurement": "outcome", "setting": "[3]", "value": "inactive"}, {"measurement": "outcome", "setting": "[4]", "value": "inactive"}, {"measurement": "outcome", "setting": "[5]", "value": "inactive"}, {"measurement": "outcome", "setting": "[6]", "value": "inactive"}, {"measurement": "outcome", "setting": "[7]", "value": "inactive"}, {"measurement": "outcome", "setting": "[8]", "value": "inactive"}, {"measurement": "outcome", "setting": "[9]", "value": "inactive"}]}
{"smiles": "NCCCC(=O)O", "values": [{"measurement": "outcome", "setting": "[4]", "value": "inactive"}, {"measurement": "outcome", "setting": "[5]", "value": "inactive"}, {"measurement": "outcome", "setting": "[6]", "value": "inactive"}, {"measurement": "outcome", "setting": "[7]", "value": "inactive"}, {"measurement": "outcome", "setting": "[8]", "value": "inactive"}, {"measurement": "outcome", "setting": "[9]", "value": "inactive"}]}
{"smiles": "N[C@@H](C(=O)N[C@H]1C(=O)N2C(C(=O)O)=C(Cl)CC[C@H]12)c1ccccc1", "values": [{"measurement": "parasite growth, % of DMSO control", "setting": "[10]", "value": 101, "unit": "%"}, {"measurement": "parasite growth remaining, % of DMSO control (lower = more inhibition)", "setting": "[11]", "value": 100, "unit": "%"}, {"measurement": "parasite growth, % of control (lower = inhibition)", "setting": "[12]", "value": 78.4, "unit": "%"}, {"measurement": "growth, % of control", "setting": "[13]", "value": 104, "unit": "%"}]}
{"smiles": "CC(=O)NC[C@H]1CN(c2ccc(N3CCSCC3)c(F)c2)C(=O)O1", "values": [{"measurement": "parasite growth, % of DMSO control", "setting": "[10]", "value": 91.5, "unit": "%"}, {"measurement": "parasite growth remaining, % of DMSO control (lower = more inhibition)", "setting": "[11]", "value": 103, "unit": "%"}, {"measurement": "parasite growth, % of control (lower = inhibition)", "setting": "[12]", "value": 186, "unit": "%"}, {"measurement": "growth, % of control", "setting": "[13]", "value": 110, "unit": "%"}]}
